# From PubChem BioAssay
# A selection: hits, their analogues and other compounds. The true share with any hit is near 2%.
# PAX8 reporter = lowers PAX8-driven luciferase in RMG-I cells; RMG-I TPO-luciferase reporter, SteadyGlo, 24 h; inhibition, % at 12.6 µM; AID 652154; 360,000 compounds, 1.2% hits;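 active = mean replicate inhibition at least 60% with every replicate also reaching 60%; inconclusive = only one of the two criteria is met; inactive = mean below 60% and not all replicates reaching 60%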;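 note: luciferase light reporting Pax8 driven TPO promoter activity; plate controls were median of neutral control wells for no effect and mitoxantrone controls for full effect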
# KKLEB tox = CF airway cell cytotoxicity counter-screen; KKLEB CF airway cells viability, ATPlite luminescence, overnight; hits give low values; cells stimulated with P. aeruginosa culture filtrate; activity change (cytotoxicity), % at 5 µM; 360,000 compounds, 0.36% hits; AID 602141;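 active = corrected activity change at or below -50% at 5 µM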
# LGR2 inh = blocks bursicon-induced cAMP signaling via Drosophila LGR2; inhibition, % at 9.99 µM; 380,000 compounds, 0.35% hits; HEK293 LGR2, CRE-luciferase, bursicon-stimulated, 4 h;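 active = drop in luminescence signal, shown as inhibition above about 50% in the replicate tests, limit read from the data, passing the limit was not always enough; inconclusive = probably only some replicates passing the limit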;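 note: agonist challenge used bursicon conditioned medium at about half maximal strength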
# Shn3 inh set2 = reduces Shn3 3'UTR luciferase signal in osteoblasts | Clone20 osteoblast Shn3 3'UTR firefly luciferase, 24 h | inhibition, % at 12.5 µM | 360,000 compounds, 0.52% hits | AID 588674;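 active = mean inhibition of at least 75% with every replicate also reaching 75%; inconclusive = mean inhibition at least 75% but some replicate below; inactive = mean inhibition below 75%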;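 note: 0% = median of neutral control wells and 100% = pilot-screen positive control compound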
# EWS-Fli inh = blocks EWS/Fli oncoprotein-driven transcription | inhibition, % at 12.6 µM | 350,000 compounds, 0.67% hits | A673 NR0B1-luciferase reporter, viability-normalised | AID 651661;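 active = mean inhibition of at least 50% after viability correction, with every replicate also passing that limit; inconclusive = mean reaches 50% but only one of two replicates passes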;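 note: firefly luciferase signal divided by Alamar Blue viability fluorescence both relative to DMSO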
# CF NFkB block = inhibitors of cystic fibrosis induced NF-kB; KKLEB NF-kB-GFP reporter, PAF-induced, GFP fluorescence overnight; inhibition, % at 5 µM; 360,000 compounds, 0.86% hits;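 active = at least 50% inhibition at 5 µM, scaled per plate between neutral and stimulator controls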;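 note: PAF is a Pseudomonas aeruginosa culture filtrate used as stimulus; plate controls were PAF-stimulated DMSO wells for no effect and unstimulated DMSO wells for full effect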
# CF NFkB conf = CF NF-kB inhibition confirmation, single concentration | shares compounds with CF NFkB block | KKLEB CF airway cells, PAF-induced NF-kB-GFP fluorescence, overnight | inhibition, % at 5 µM | 1,300 compounds, 64% hits; in the data active = inhibition above about 40%;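 note: stimulus PAF is a Pseudomonas aeruginosa filtrate and not platelet activating factor; plate controls were DMSO wells with stimulus for no effect and unstimulated DMSO wells for full effect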
# An asterisk follows results filed as active; ? = inconclusive; nt = no result given; ! = not confirmed by another sample.
SMILES,PAX8 reporter,KKLEB tox,LGR2 inh,Shn3 inh set2,EWS-Fli inh,CF NFkB block,CF NFkB conf
C[C@@H]1CCCCO[C@H](CN(C)C(=O)c2ccccc2)[C@@H](C)CN([C@H](C)CO)C(=O)c2cc(NS(=O)(=O)c3cn(C)cn3)ccc2O1,-8.5,nt,5.7,nt,-9.6,nt,nt
C/C=C/c1ccc2c(c1)O[C@H](CN(C)C(=O)Nc1ccccc1)[C@@H](C)CN([C@@H](C)CO)S2(=O)=O,nt,nt,-11.9,nt,19.3,nt,nt
C=C1C[C@H]2[C@@H]3C=C(C)C4=CC(=O)CC[C@]4(C)[C@H]3CC[C@]2(C)[C@@]1(OC(C)=O)C(C)=O,-11.9,3.5,-4.2,-18.1,6.3,67.7*,-32.9
Nc1nnnn1/N=C/C=C/c1ccccc1,nt,-10.3,1.5,-17.8,nt,13.7,nt
Cc1c(C(=O)N2CCC(Cc3ccccc3)CC2)cccc1[N+](=O)[O-],1.9,-4.4,25.7,20.4,1.2,51.2*,43.1*
CC(C)[C@H](NC(=O)OC(C)(C)C)c1nnc(S(=O)(=O)Cc2c(F)cccc2Cl)o1,nt,-1.9,38.5,94.7*,5.2,83.2*,43.1*
Nc1nccc(SCc2ccc(Cl)cc2Cl)n1,-13.7,-15.4,2.8,42.0,-5.0,56.7*,55.5*
COc1cccc(N2CCN(c3nc(-c4ccccc4C)cc(=O)[nH]3)CC2)c1,69.6*,-5.5,34.0,-85.3,11.0,67.3*,38.8
CC(=O)C(=Cc1cccc(C#N)c1)C(=O)c1ccccc1,-2.6,-7.4,47.2,22.2,7.7,56.0*,-61.2
COc1cccc(C#Cc2ccc([C@@H]3[C@@H](C#N)N(C(=O)C4CCC4)[C@@H]3CO)cc2)c1,9.1,nt,-0.2,nt,-10.9,nt,nt
Oc1ccc(CNc2ccccc2)c2cccnc12,nt,1.2,nt,66.3,nt,10.5,nt
CC(=O)Nc1ccc(NC(=O)c2nc(S(=O)(=O)Cc3cccc(C)c3)ncc2Cl)cc1,91.0*,-30.7,-39.2,97.5*,61.1*,102.1*,82.4*
O=C(C[C@@H]1C[C@H]2c3cc(NC(=O)CC4CC4)ccc3O[C@H]2[C@H](CO)O1)NCc1ccccc1,12.5,nt,7.8,nt,2.1,nt,nt
Cc1ccc2occ(/C=N/NC(=O)c3ccc(O)cc3)c(=O)c2c1,-13.8,-23.8,24.5,-8.6,nt,65.6*,28.5
O=C1C2C(c3ccccc3)CC=CC2[C@H](c2ccc3ccccc3c2)N1Cc1ccccc1 (some centres undefined),-9.9,-33.4,21.7,19.5,10.3,55.3*,42.6*
COc1ccc(C2CC(c3ccccc3)=NN2C(=O)COC(=O)c2ccc(S(C)(=O)=O)cc2)cc1 (centres undefined),32.0,20.5,-5.5,14.5,-28.0,54.8*,46.0*
COc1ccc(-c2cnc(N)nc2-c2ccc(OCc3ccccc3)cc2O)cc1,6.8,-7.2,-6.2,-6.3,8.8,26.7,nt
CC(=O)NC(c1ccco1)c1ccc2cccnc2c1O (centres undefined),nt,4.5,19.7,73.6,nt,-6.9,nt
CCCN1C[C@@H](C)[C@H](OC)CN(C)C(=O)c2cc(NC(=O)c3cccc(OC)c3)ccc2OC[C@@H]1C,nt,nt,-4.6,nt,-5.1,nt,nt
Cc1c(C=O)c(C=O)c(C)n1Cc1ccccc1,nt,-48.4,34.6,9.3,nt,53.1*,66.0*
CCOc1ccccc1C(=O)N/N=C/c1coc2ccc(C)cc2c1=O,-0.6,-30.6,24.2,0.1,1.0,71.4*,13.0
COc1cc(-c2nnc(NC(=O)CCS(=O)(=O)c3ccc(F)cc3)o2)cc(OC)c1OC,-6.8,-29.5,-9.8,-25.0,6.0,54.1*,34.2
CCn1c(=O)c2c(cnn2C)c2ccccc21,-16.6,-14.9,nt,27.3,nt,71.8*,77.9*
COc1ccc2c(=O)cc(-c3ccncc3)oc2c1OC,-30.7,1.7,-20.5,75.2,-17.4,59.4*,77.0*
Cc1ccc(S(=O)(=O)CC(CN2CCCCC2)N2CCCCC2)cc1 (centres undefined),90.4*,-3.1,38.9,-15.5,-15.4,52.6*,56.8*
SMILES,PAX8 reporter,KKLEB tox,LGR2 inh,Shn3 inh set2,EWS-Fli inh,CF NFkB block,CF NFkB conf
CC(=O)Oc1ccc(-c2ccc(C(=O)OCC(=O)N(C)CC(=O)Nc3ccccc3Cl)cc2)cc1,-1.5,-43.7,-6.9,20.5,-1.3,51.7*,36.4
Cc1ccc(F)c([C@H]2C3C=CCC(c4ccccc4)C3C(=O)N2Cc2ccccc2)c1 (some centres undefined),3.9,-16.4,17.6,-8.2,21.9,62.8*,27.2
CCc1ccc(-c2n[nH]nc2C2=CC(=O)C[C@H](c3ccc(F)cc3)C2)cc1,-6.1,1.3,15.4,12.2,6.4,61.1*,39.7
C[C@H]1CN([C@@H](C)CO)C(=O)c2cc(NC(=O)Cn3cnnn3)ccc2O[C@H]1CN(C)S(=O)(=O)c1cccs1,nt,nt,2.8,nt,-3.5,nt,nt
CCN1CCN(Cc2ccc(NC(=O)c3ccc(C)c(NC(=O)c4cccc5[nH]ccc45)c3)cc2C(F)(F)F)CC1,35.9,-15.3,15.6,49.4,5.8,54.4*!,49.3*
COCC(=O)Nc1ccc2c(c1)C(=O)N(C)C[C@@H](OC)[C@@H](C)CN(C(=O)Cc1cccnc1)[C@H](C)CO2,nt,nt,-4.3,nt,-0.3,nt,nt
CO[C@@H]1CN(C)C(=O)c2cc(NS(=O)(=O)c3ccccc3Cl)ccc2OC[C@H](C)NC[C@H]1C,nt,nt,6.5,nt,2.5,nt,nt
C[C@@H]1CN([C@@H](C)CO)C(=O)c2cccc(NS(=O)(=O)c3ccc(Cl)cc3)c2O[C@@H]1CN(C)C(=O)Nc1ccc2c(c1)OCO2,17.8,nt,-3.5,nt,-10.7,nt,nt
C[C@H]1CN([C@@H](C)CO)C(=O)c2cccc(NS(=O)(=O)c3ccc(Cl)cc3)c2O[C@@H]1CN(C)C(=O)NC1CCCCC1,8.0,nt,-7.7,nt,1.5,nt,nt
C#CC[N+]1(CC#Cc2ccccc2)CCCCC1,0.1,-4.3,23.0,10.5,9.2,6.0,nt
C[C@@H]1C[C@H]2[C@@H]3CCC4=CC(=O)C=C[C@]4(C)[C@@]3(F)[C@@H](O)C[C@]2(C)[C@@]1(O)C(=O)CO,-2.0,13.2,6.0,6.8,5.6,70.6*,21.4
O=C(CCS(=O)(=O)c1ccccc1)Nc1nc2cc3c(cc2s1)OCCO3,-29.1,-22.6,-38.7,-30.1,-36.0,44.9,nt
COc1cc2c(c(OC)c1OC)-c1ccc(SC)c(=O)cc1C(NC(=O)C(F)(F)F)CC2 (centres undefined),87.0*,-17.1,-12.8,-1.9,45.5,56.2*,83.8*
O=C(C[C@H]1CC[C@H]2[C@@H](COC[C@@H](O)CN2Cc2cccc(F)c2)O1)NCc1cccc(F)c1,14.0,nt,0.6,nt,0.5,nt,nt
C=C1CCC[C@]2(C)C[C@H]3OC(=O)C(CN(Cc4ccc(OC)c(OC)c4)CC(C)O)[C@H]3CC12 (some centres undefined),-43.3,-6.2,8.2,2.2,-7.8,56.2*,47.4*
COc1ccc(-c2cc(CCCC(=O)NCCc3cc(OC)ccc3OC)no2)cc1,nt,25.5,6.1,18.9,nt,-23.6,nt
Nc1c(C(=O)Nc2ccc(Cl)c(C(=O)O)c2)sc2nc3c(cc12)CCCC3,9.3,5.2,18.8,-83.7,nt,13.6,nt
CCCC(=O)Nc1ccc2c(c1)OC[C@@H](C)N(C(=O)c1ccccn1)C[C@@H](C)[C@H](OC)CN(C)C2=O,-12.7,nt,-4.5,nt,14.7,nt,nt
